Results filed as inconclusive are left out. Unmarked numbers belong to inactive results. The call rests on the fitted dose curve; in most records, active means well fitted activation curve with a large enough effect; inconclusive means small, poorly fitted or top-dose-only effect; inactive means flat fitted curve, though single readings scatter.

The nature of this experiment: qHTS for Inhibitors of Cell Surface uPA Generation: Confirmatory Assay for Cherry-picked Compounds. Further: 0% is about no effect. As to conditions: cell surface uPA activity generation, qHTS confirmation; series mostly up to 115 µM; inhibition: at the top concentration. Put shortly: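 RAW 264.7 cells at 4000/well, incubated overnight, then treated with compounds. After 24 h at 37 C, viability was read by ATPlite luminescence. An increase in signal indicates blocked uPA-dependent LF entry.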
Take `CCCc1nc2c(=O)n(C)c(=O)[nH]c2n1CCC`: the “inhibition” value was 1.04%.

For `N#CCC(=O)N/N=C/c1ccc(OCC(=O)Nc2ccc(F)cc2)cc1`, the “inhibition” value was 1.17%.

Turning to `CCCCn1c(=NC(=O)c2ccco2)c(C(=O)OCC)cc2c(=O)n3cccc(C)c3nc21`, the “inhibition” value was -1.3%.

`Cc1ccnc(N2CCN(C(=O)CSc3nc4ccccc4nc3N3CCC(C)CC3)CC2)c1`: the “inhibition” value was -3.35%.

On to `CSc1nc(N)nc2c1ncn2CC(=O)NCC1CCCO1` (stereo not given), for which the “inhibition” value was 0.303%.

(Values after PubChem BioAssay AID720519 (National Center for Advancing Translational Sciences (NCATS), 2013).)
